Hit rate of the full screen: of about 39,000 compounds, about 3,300 (8.5%) were called active. What follows is part of a selection rich in actives, with near analogues and random picks from the rest.

The test system of this assay is HepG2. Description: cytotoxicity call (relative viability < 0.9). The settings on record: 10 µM.
Take `Cc1ccc(S(=O)(=O)Nc2ccc3c(c2)CC(=O)N([C@H](C)CO)C[C@H](C)[C@@H](CN(C)S(C)(=O)=O)O3)cc1`: the cytotoxicity call was “inactive”.
For `c1cnc2c(c1)OCCN2` the value was “inactive”.
For `O=C(CCCCCC(=O)N/N=C/[C@H](O)[C@@H](O)[C@@H](O)[C@H](O)CO)NO` the value was “inactive”; for `C[C@@H]1CN([C@H](C)CO)C(=O)c2cc(C#CC3(O)CCCC3)cnc2O[C@H]1CN(C)C(=O)Cc1ccccc1`, “inactive”; for `CC(C)c1cccc(NC(=O)C[C@H]2CC[C@H]3[C@@H](COc4ccc(NC(=O)c5ccc(C#N)cc5)cc4C(=O)N3C)O2)c1`, “inactive”.
As for `Cc1ccc(S(=O)(=O)Nc2ccc3c(c2)C(=O)N([C@H](C)CO)C[C@@H](C)[C@@H](CN(C)Cc2ccc(C(F)(F)F)cc2)OCCCC[C@@H](C)O3)cc1`, the cytotoxicity call was “inactive”.
For `C[C@H](CO)N1C[C@H](C)[C@@H](CN(C)S(=O)(=O)c2ccc(Cl)cc2)Oc2ccc(NS(C)(=O)=O)cc2C1=O` the value was “inactive”; for `O=C1C(=Cc2cccs2)CCCC1=Cc1cccs1`, “inactive”.
Regarding `C[C@@H]1CCCCO[C@@H](CN(C)S(=O)(=O)c2ccc(F)cc2)[C@@H](C)CN([C@H](C)CO)C(=O)c2cc(NC(=O)NC3CCCCC3)ccc2O1`, the cytotoxicity call was “inactive”.
For `C[C@H]1[C@@H](O)[C@@H](C)\C=C/C=C\C=C/C=C\C=C/C=C\C=C/[C@@H](O[C@H]2O[C@H](C)[C@@H](O)[C@H](N)[C@@H]2O)C[C@H]2O[C@](O)(C[C@@H](O)C[C@@H](O)[C@@H](O)CC[C@@H](O)C[C@@H](O)CC(=O)O[C@H]1C)C[C@@H](O)[C@@H]2C(=O)O` the value was “inactive”.
For `C[C@H](CO)N1C[C@H](C)[C@@H](CN(C)C(=O)Nc2ccc(C(F)(F)F)cc2)Oc2ccc(NC(=O)Cc3cn(C)c4ccccc34)cc2C1=O`, the cytotoxicity call is “inactive”.
The entry for `CC(C)NC(=O)Nc1ccc2c(c1)CC(=O)N([C@@H](C)CO)C[C@@H](C)[C@@H](CN(C)Cc1ccc(Oc3ccccc3)cc1)O2` is “inactive”; for `C[C@H]1CN([C@@H](C)CO)C(=O)Cc2cc(NC(=O)Cc3ccccc3)ccc2O[C@H]1CN(C)Cc1ccc(Cl)c(Cl)c1` it is “active”; for `COc1ccc(S(=O)(=O)Nc2ccc3c(c2)C(=O)N([C@@H](C)CO)C[C@@H](C)[C@H](CN(C)C(=O)Nc2ccc(C(F)(F)F)cc2)OCCCC[C@H](C)O3)cc1` it is “inactive”.
The entry for `COc1ccc(NC(=O)Nc2ccc3c(c2)C(=O)N([C@@H](C)CO)C[C@@H](C)[C@H](CN(C)Cc2ccccc2)OCCCC[C@@H](C)O3)cc1` is “inactive”; for `COc1ccc2c3c([nH]c2c1)[C@@H](CO)N(C[C@]13CN(CCc2ccccc2)C1)C(=O)CN1CCOCC1` it is “inactive”.
The entry for `C[C@H]1CN([C@@H](C)CO)C(=O)c2cc(NC(=O)C3CC3)ccc2O[C@H]1CN(C)C(=O)NC1CCCCC1` is “inactive”; for `C[C@@H]1CCCCO[C@@H](CN(C)Cc2ccc(C(F)(F)F)cc2)[C@@H](C)CN([C@H](C)CO)C(=O)c2cc(NC(=O)Cc3ccccc3)ccc2O1` it is “active”.
As to `C[C@@H]1CN([C@H](C)CO)C(=O)c2cc(NC(=O)C3CCCCC3)ccc2O[C@@H](C)CCCCO[C@H]1CN(C)C(=O)C1CCCCC1`, the cytotoxicity call is “inactive”.
The entry for `C[C@@H]1CCCCO[C@@H](CN(C)Cc2ccc(C(F)(F)F)cc2)[C@@H](C)CN([C@H](C)CO)C(=O)c2cc(NS(=O)(=O)c3cccs3)ccc2O1` is “active”; for `c1ccc2c([C@@H]3CCCN3)cccc2c1` it is “inactive”; for `Cc1[nH]c(=O)[nH]c(=O)c1S(=O)(=O)N1CCN(c2ccccc2)CC1` it is “inactive”.
For `C[C@H](CO)N1C[C@H](C)[C@@H](CN(C)Cc2ccc(Cl)c(Cl)c2)Oc2c(NC(=O)CCCCCC(=O)Nc3ccccc3N)cccc2C1=O` the value was “inactive”; for `C[C@@H]1CCCCO[C@H](CN(C)S(=O)(=O)c2cccs2)[C@H](C)CN([C@H](C)CO)C(=O)c2cc(NC(=O)Nc3ccc(F)cc3)ccc2O1`, “active”.
For `C[C@@H]1CN([C@H](C)CO)C(=O)Cc2cc(NC(=O)Nc3ccc(C(F)(F)F)cc3)ccc2O[C@H]1CN(C)Cc1ccc(C(=O)Nc2ccccc2N)cc1`, the cytotoxicity call was “inactive”.
The entry for `O=C(c1ccc(Cl)cc1)c1coc2c1cc(O)c1ccccc12` is “active”.
For the molecule `C[C@H](CO)N1C[C@H](C)[C@@H](CN(C)C(=O)Nc2ccc3c(c2)OCO3)OCCCC[C@H](C)Oc2ccc(NC(=O)Nc3ccc(C(F)(F)F)cc3)cc2C1=O`, the cytotoxicity call is “inactive”.
For `C[C@@H]1CCCCO[C@H](CN(C)C(=O)Nc2ccccc2)[C@H](C)CN([C@H](C)CO)C(=O)c2cc(NC(=O)c3ccncc3)ccc2O1` the value was “inactive”; for `C[C@@H]1O[C@@H](OC[C@H]2O[C@@H](Oc3cc(O)c4c(c3)O[C@@H](c3ccc(O)cc3)CC4=O)[C@H](O)[C@@H](O)[C@@H]2O)[C@H](O)[C@H](O)[C@H]1O`, “inactive”.
For `Cc1noc(C)c1NC(=O)Nc1ccc2c(c1)CC(=O)N([C@H](C)CO)C[C@H](C)[C@@H](CN(C)Cc1ccc(C(=O)Nc3ccccc3N)cc1)O2` the value was “inactive”.
For `O=C(O)C[C@H]1CC[C@@H]2[C@H](COC[C@@H](O)CN2S(=O)(=O)c2ccc(F)cc2)O1` the value was “inactive”; for `CSc1scc(-c2cc(Cl)cc(Cl)c2)c1C#N`, “inactive”; for `C[C@@H]1CN([C@H](C)CO)C(=O)c2cc(NC(=O)Nc3ccccc3)ccc2O[C@@H](C)CCCCO[C@H]1CN(C)Cc1ccc2c(c1)OCO2`, “inactive”.
Take `C[C@H](CO)N1C[C@H](C)[C@H](CN(C)Cc2ccc(-c3ccccc3)cc2)Oc2ccc(NC(=O)Nc3ccccc3)cc2CC1=O`: the cytotoxicity call is “active”.
The entry for `C[C@H](CO)N1C[C@H](C)[C@H](CN(C)S(=O)(=O)c2ccc(F)cc2)OCCCC[C@H](C)Oc2ccc(NC(=O)Cc3ccccc3)cc2C1=O` is “inactive”; for `Cc1noc(C)c1S(=O)(=O)Nc1ccc2c(c1)C(=O)N([C@@H](C)CO)C[C@@H](C)[C@@H](CN(C)S(=O)(=O)c1ccccc1)O2` it is “inactive”; for `C[C@@H]1CN([C@H](C)CO)C(=O)Cc2cc(NC(=O)CCCCCC(=O)Nc3ccccc3N)ccc2O[C@H]1CN(C)S(=O)(=O)c1cn(C)cn1` it is “inactive”.
The entry for `C[C@H]1CCCCO[C@H](CN(C)CC2CCCCC2)[C@@H](C)CN([C@@H](C)CO)C(=O)c2cc(NC(=O)NC3CCCCC3)ccc2O1` is “active”.
